From the supplement of paper PMC11417369
Over roughly 25,000 sequences, “ln(normalized median fluorescence intensity)” has its median near 9.7; the highest 2% begin near 11. The list comes from a sample in which the highest values are over-represented; it also holds similar and randomly drawn sequences.

Test system: PfAP2-HC AP2 domain (GST-tagged)
Test: gcPBM binding intensity (ln(normalized median fluorescence intensity)); higher = stronger DNA binding
Procedure, shortened: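 An Agilent 4 × 180k array of primer-extended double-stranded 36-bp intergenic genomic probes, with negative controls, was incubated for 1 h with GST-tagged P. falciparum DNA-binding domains expressed in E. coli. Alexa488 anti-GST antibody detected bound protein, scanned at 488 nm. Binding intensity is the highest Masliner-normalised natural-log median intensity across replicate spots of either probe orientation.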

Sequence | gcPBM binding intensity (ln)
TAACTTAAATAATACATACACACATGTACATACAGA [CACACA_site1594] | 10.2
GAAATAGAGAAACACACACACATATATTTATGTATT [CACACA_site3967] | 10.4
CATATATACTCATACACACACACACCGACACAGACA [CACACA_site5026] | 10.3
TGTATGTTTATTTATCGTACATATATATATATATAT [XGTACX_site7315] | 10.1
GAATAATATGGACATACACACATATACATACATATA [CACACA_site2114] | 10.1
ACAAAAAAAATAAGCACACATATATATATATATATA [CACACA_site816] | 9.91
TACTAAAACCCATACACACACATATTTATAGTACCA [CACACA_site7484] | 10.6
AAAAAAAAAAAAAATACACACACATAAAAAAAAAAA [CACACA_site8555] | 10.9
TTTTCTTTTTTGAACTGTACGCGTAAATTTAAAAAG [XGTACX_site882] | 9.36
AAAAAAAAAAAAAAGACACACATATATATATATATA [CACACA_site633] | 9.63
ATATTCATTAACCACACACACAAAAAAAATAAAATT [CACACA_site3801] | 10.2
TATTTATACACGCACACACACTTATACATTTATATA [CACACA_site7543] | 10.8
TATACAGATAAATACACACACACATATATATATATA [CACACA_site4845] | 11.2
AAAGAAAAAAAAAACACACACACACCCATTCAATAT [CACACA_site38] | 11.4
CTTATCAAAAAAAAAGCATGCCACAGGCAAAAGGTA [TGCATGCA_site574] | 9.71
TTTCTAATTATTTCCCTTCAAATATATTAATATCGT [CACACA_negctrl_site429] | 9.55
CATTTTGTTTTAAAGTGTACATTATGTAATATAAAA [XGTACX_site647] | 9.33
TAAAAATTGAAGCACACACACAAAAGAAATACAATA [CACACA_site1113] | 10.9
AGTAAAAGAAAGCACACACACATGTATATATGTATG [CACACA_site3858] | 11
TTATTTTATTTTAAAAAAAACAATATAAATTCAAAG [GTGCAC_negctrl_site57] | 9.09
AAAAAAAACGAACACACACACATACAAAATCTATAT [CACACA_site6795] | 11.1
AAAAAAAAAAAAAACACACACATACACCCAAAAATG [CACACA_site4223] | 10.3
AATTAACAAAAACACACACACACACCGACAAAAAAA [CACACA_site4444] | 10.9

Sequence | gcPBM binding intensity (ln)
ATATATACCTAAGACACACACATATAGATTTATATA [CACACA_site6498] | 10.4
AATTTTTTTTAATGATGTACTTTTTGAAAATAAACT [XGTACX_site4221] | 9.31
ATAAAAAAAAGACACACACACATATATATATATATA [CACACA_site3073] | 10.3
TAGTAAAAGATATACACACACCAAAAAATATAATTA [CACACA_site7142] | 10.5
CCACACTTAAAATACACACACACCAAAAAAAAAAAA [CACACA_site2709] | 11.3
AACAAACACGGACACACACACACACTAGAATGATTA [CACACA_site5364] | 10.7
AAGATAATTACGCACACACACACACGCCCACAACTA [CACACA_site7255] | 11.4
ATTATATATATCAGGTGTACGTAAAAAAAATGGACG [XGTACX_site1028] | 9.88
TATAAAACAAATATATGTACATATCATAGTATAATA [XGTACX_site2965] | 9.75
AAAAAAAAAAAAAACACACACACACGCATACACATA [CACACA_site7364] | 10.7
TACACCAAAAAAAAACGTACAAAATCCCACCCAGAC [XGTACX_site4622] | 11.1
AAGTATTATATATTTTGTACATATATAAAACCACAA [XGTACX_site5508] | 9.61
AATATAAATAAACACACACACATATATATATATATT [CACACA_site2906] | 11
GGCATACACGGACACACACACACACCGACATATATA [CACACA_site4493] | 11.5
AATGGTAATCCACATACACACACACCGACACATATA [CACACA_site8876] | 11.1
ATTATACACCCGCGCACACACAACAAAAAAAAAAAA [CACACA_site5871] | 11.1
TTTTTTTTTATAGCTAAACACACATAAGAATATATG [CACACA_site8282] | 9.61
TATCCTAATGCTACCACACACACAAAAACAAATAAT [CACACA_site2609] | 10.7
TTTCCCTTGTTGTAAACATGCACAATATTTAGGTAT [TGCATGCA_site49] | 9.75
ATCAAGCACGGACACACACACACACCCAGACCCCCA [CACACA_site4360] | 10.6
ATTAAATACATTAACACACACACAAATAAATACATA [CACACA_site5583] | 10.4
TCATCCACATATTGTAGTACAAGATAATTGTTTATT [XGTACX_site1634] | 9.63
AAATAAGAACATAGAATGCACTTTTTTTTTTTTTCC | 9.51

Sequence | gcPBM binding intensity (ln)
ATGTATGGAAATTTTACACACAAGAGTAGTTTAAAA [CACACA_site1710] | 9.9
AAAATCACAAGACACACACACACAAAAAAAAAAAAA [CACACA_site6791] | 11.5
ACATTATGCCATAAATGTACACATACATATACACAG [XGTACX_site1330] | 9.66
AAAAAAATAAATAAGACACACACAAAAAAAAAAAAA [CACACA_site8404] | 11
GTATTTTTAAATGACACACACATATATATATATATA [CACACA_site1662] | 10.1
AGAAAAGAAATTAGTTGTACTCTGATGAATTATCCT [XGTACX_site6284] | 9.5
TTACAAATATTATAAAGTACAAACCAGTAGATTTTG [XGTACX_site2272] | 9.63
TATATAGGTATATATACACACAACGGTTATAAATAT [CACACA_site4759] | 9.94
ATATTTACCATTGTATGTACATATATAAAATATATC [XGTACX_site3237] | 9.69
TGTTTTTTATTTAATTGTACGAATTAAAAAAAATAA [XGTACX_site3009] | 9.1
AACTCTTAGAATGACGGTACAGTATAATAGGTGAAC [XGTACX_site7163] | 9.69
CCCCCCCACGAACACACACACATACATACCACATAT [CACACA_site7149] | 11
TTTTTTATTATTATGTGTACGAATATGTGCATATAA [XGTACX_site1364] | 9.65
TAATAATCCACAAGCACACACACACCCATATATATA [CACACA_site1267] | 10.8
GTTTTCATCCAAAAAAGTACATTTATTTTTATACGA [XGTACX_site1039] | 9.39
AAATATAAAAAATATACACACATATAAAATCTATAT [CACACA_site7406] | 9.91
TTGTGATTATATAATCGTACATAATTTTAATCACAC [XGTACX_site398] | 9.58
TATGGTATATACAACACACACACATATGTATAAATA [CACACA_site6562] | 10.5
AACTTGTATATATACACACACACACTATCTTTTTTT [CACACA_site8601] | 10.9
CATATACGCAAACACACACACATATATATATATATA [CACACA_site501] | 11.6
ATCAACATTATGTTTAGTACTTAGTGAATTGTTAAT [XGTACX_site4913] | 9.65
AAAAAAACAACATGCACACGCACACCCAAAAAAAGC [CACACA_site72] | 10.7
TTATGATGGTCTTTATAAGGGCACATTAAATTCGGC [TGCATGCA_negctrl_site166] | 9.35

Sequence | gcPBM binding intensity (ln)
ATTTATTTATGTATTTGTACGTATATATTTATGCAT [XGTACX_site5218] | 9.83
AGCCACTTAAAATACACACACACCAAAAAAAAAAAA [CACACA_site5497] | 10.2
ATTATCAAAAAAAAAAAAAAAAAAAAAAAAAAAAAA [CACACA_negctrl_site1118] | 8.87
TTTAAATAAAAATGGAGTACTCTAAAAAAAAAAAAA [XGTACX_site1233] | 9.37
TCATTTCACAAACACACACACACAATATATTTCCTT [CACACA_site3905] | 10.3
ATATAAATATAGTGTGCACACACATAATATATATAT [CACACA_site8713] | 10.4
CATATAATATTTGAAACTATATATAAATATAAGGTA [TGCATGCA_negctrl_site19] | 9.52
TATAAATAAAGACACACACACATATAAATAAATATA [CACACA_site7155] | 10.5
AACACCCAAAAACACACACACATACATACATACATA [CACACA_site4411] | 10.3
ATATACAAAGGATTAACACACATATTATTATAGATA [CACACA_site6966] | 9.87
TATAAATAAATATACACACACACATATAAATATGTA [CACACA_site6504] | 10.4
AAAAGGAACAGACACACACACATATATAAATATGTA [CACACA_site7656] | 10.5
AAAAAAAAAAAACATACACACAAATAAATACATACA [CACACA_site6073] | 10.1
TGGTATCAAAAGAATACACACACACCGACATATATA [CACACA_site9265] | 11.1
ATATATCCAAATAGATTACATATATATATATAGATA [TGCATGCA_negctrl_site277] | 9.5
GATGTTGCAAAATTCTGTACATATAAATGTATACAT [XGTACX_site5009] | 9.64
AAATAAATAATATGTAAACACACAAAAAATAAAAAT [CACACA_site8307] | 10.3
ATTATGCACCAACACACACACACACCCCTAAAAAAT [CACACA_site2568] | 10.8
CAGGCACTAATAAACACACACATATAAATATAAATA [CACACA_site6320] | 10.1
TATATATAGAAACACACACACACACCCAAGCGTAGC [CACACA_site63] | 10.6
AATTAAATTACTTATACACACATAAAATGCCTGTAT [CACACA_site6597] | 9.84
ACAAAACATATATTCTGTACATATATAATGGTGACT [XGTACX_site6796] | 9.77
